Records with an inconclusive call do not appear. Activity calls are given as the source filed them. How the source made its calls, unless noted: active means hit-call score of the fitted dose curve at least 0.9, where 1 is the maximum; inactive means score below 0.9.

Results on seven molecules are retold here after PubChem BioAssay (EPA / NIEHS).

Test [1] can be described thus: BSK_3C_Proliferation: Cell Proliferation Assessment in the BioMAP Diversity Plus: 3C Assay (AID 2283006). The following applies: primary human endothelial cells (HUVEC). The procedure, abridged: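 HUVEC, sub-confluent; 48 h chemical exposure; 10% TCA fix, 0.1% SRB stain, A560 total protein. Gain or loss of signal fitted both directions vs DMSO control.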
Test [2] is described as follows: BSK_3C_Vis: BioMAP Diversity Plus: 3C Assay for Morphology Visualization (AID 2283025).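 Further: fitted both ways so gain or loss versus DMSO counts.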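 On AC50: light microscopy image of cell morphology used as background control.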 Particulars: primary human endothelial cells (HUVEC). The procedure, abridged:
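HUVEC, 3C system; light microscopy of morphology at 24 h post-dose. Bidirectional fit vs DMSO baseline. Secondary readout, background-control function.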

Read-out in test [3]: Transforming growth factor beta 1 (TGFb1), TGFB1 (gene 7040)
As to the kind of experiment: BSK_BE3C_TGFb1: BioMAP Diversity Plus: BE3C Assay for Transforming growth factor beta 1 (TGFb1) Biomarker Activity (AID 2283036;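 further: TGF-b1 protein level measured by ELISA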). The following applies: primary human bronchial epithelial cells; actives raise or lower the signal. The gist of the method:
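Read-out: ELISA for TGF-b1 in primary human bronchial epithelial cultures, 24 h post-dose. Bidirectional curve fitting vs DMSO control; gain or loss of signal both scored.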

Test [4] in a line: BSK_CASM3C_SRB: Viability Assessment in the BioMAP Diversity Plus: CASM3C Assay (AID 2283050). Particulars: primary human coronary artery smooth muscle cells.
Read-out in test [5]: Transforming growth factor beta 1 (TGFb1), TGFB1 (gene 7040)
As to the kind of experiment: BSK_KF3CT_TGFb1: BioMAP Diversity Plus: KF3CT Assay for Transforming growth factor beta 1 (TGFb1) Biomarker Activity (AID 2283072). The following applies: primary human keratinocytes with fibroblasts; actives raise or lower the signal. The procedure, abridged: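 Read-out: ELISA for TGF-b1 in keratinocyte/foreskin fibroblast human skin co-culture, 24 h after dosing; bidirectional curve fit vs DMSO baseline; gain or loss of signal scored.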

Read-out in test [6]: CD40, CD40 (gene 958)
As to the kind of experiment: BSK_LPS_CD40: BioMAP Diversity Plus: LPS Assay for CD40 Biomarker Activity (AID 2283076). The following applies: primary human HUVEC with PBMC; actives raise or lower the signal. The gist of the method: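 HUVEC plus PBMC co-culture stimulated with LPS; CD40 quantified by ELISA 24 h after compound dosing. Fitting was bidirectional relative to DMSO. SRB staining of parallel cultures flagged overt cytotoxicity.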

Read-out in test [7]: Tumor necrosis factor (Homo sapiens) (UniProt P01375)
As to the kind of experiment: BSK_LPS_TNFa: BioMAP Diversity Plus: LPS Assay for Tumour Necrosis Factor alpha (TNFa) Biomarker Activity (AID 2283085). Particulars: primary human HUVEC with PBMC; actives raise or lower the signal. The procedure, abridged: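 HUVEC/PBMC co-culture, LPS-stimulated; 24 h post-dose; TNFa by ELISA; gain or loss of signal fitted bidirectionally vs DMSO baseline.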

Read-out in test [8]: Vascular cell adhesion molecule 1 (VCAM1), VCAM1 (gene 7412)
As to the kind of experiment: BSK_LPS_VCAM1: BioMAP Diversity Plus: LPS Assay for Vascular cell adhesion molecule 1 (VCAM1) Biomarker Activity (AID 2283086). The following applies: primary human HUVEC with PBMC; actives raise or lower the signal. The procedure, abridged: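 ELISA read-out of VCAM-1 at 24 h post-dosing in an LPS-driven HUVEC/PBMC primary human co-culture; gain or loss of signal fitted bidirectionally against DMSO baseline. Cytotoxicity tracked in parallel cultures by SRB total-protein staining.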

Read-out in a further test: CD38, CD38 (gene 952)
As to the kind of experiment: BSK_SAg_CD38: BioMAP Diversity Plus: SAg Assay for CD38 Biomarker Activity (AID 2283087). Particulars: primary human HUVEC with PBMC; actives raise or lower the signal. The gist of the method:
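Measures CD38 on a human endothelial/PBMC co-culture driven by SEB and TSST-1, 24 h after compound exposure, using ELISA with fluorescence detection; DMSO defines baseline for bidirectional curve fitting.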

Read-out in test [9]: CD40, CD40 (gene 958)
As to the kind of experiment: BSK_SAg_CD40: BioMAP Diversity Plus: SAg Assay for CD40 Biomarker Activity (AID 2283088). The following applies: primary human HUVEC with PBMC; actives raise or lower the signal. The gist of the method: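 HUVEC plus PBMC co-culture, superantigen-activated, with CD40 read by ELISA 24 h after dosing. Curves fitted in both directions against DMSO. Overt cytotoxicity checked by parallel SRB total-protein staining.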

Read-out in the next test: CD69, CD69 (gene 969)
As to the kind of experiment: BSK_SAg_CD69: BioMAP Diversity Plus: SAg Assay for CD69 Biomarker Activity (AID 2283089). Particulars: primary human HUVEC with PBMC; actives raise or lower the signal. The procedure, abridged:
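Values derive from bidirectional fitting relative to DMSO vehicle. Cells: umbilical vein endothelium plus peripheral blood mononuclear cells, treated 24 h before fluorescent ELISA for CD69.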

Read-out in test [10]: Monocyte Chemoattractant Protein-1 (MCP1), CCL2 (gene 6347)
As to the kind of experiment: BSK_SAg_MCP1: BioMAP Diversity Plus: SAg Assay for Monocyte Chemoattractant Protein-1 (MCP1) Biomarker Activity (AID 2283090). The following applies: primary human HUVEC with PBMC; actives raise or lower the signal. The procedure, abridged: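 Values derive from bidirectional fitting of ELISA-measured MCP1 against DMSO controls. Readings were taken 24 h after dosing human vascular endothelial cells co-cultured with peripheral blood mononuclear cells under superantigen stimulation.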

Test [11] in a line: BSK_SAg_Proliferation: Cell Proliferation Assessment in the BioMAP Diversity Plus: SAg Assay (AID 2283095).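 Further: relative cell number as total protein by SRB absorbance in sub-confluent culture.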 The following applies: primary human HUVEC with PBMC. The procedure, abridged:
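HUVEC/PBMC co-culture, 96-well. TCA-fixed (10%), 0.1% SRB stain, A560 at 96 h. Protein content used as viability readout; bidirectional fitting vs DMSO control.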

Test [12] in a line: BSK_SAg_SRB: Viability Assessment in the BioMAP Diversity Plus: SAg Assay (AID 2283096).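 Further: cells read one day after compound addition; hits may be either gain or loss of signal compared with DMSO.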 The following applies: primary human HUVEC with PBMC. The procedure, abridged:
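This overt-cytotoxicity endpoint quantifies protein in human endothelial/PBMC co-cultures at 24 h using SRB absorbance (560 nm) after trichloroacetic acid fixation. Values reflect signal change from the DMSO negative control, fitted bidirectionally.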

Read-out in test [13]: Secreted IgG (sIgG), gene 3500
As to the kind of experiment: BSK_BT_sIgG: BioMAP Diversity Plus: BT Assay for Secreted IgG (sIgG) Biomarker Activity (AID 2284226). The following applies: primary human B cells with PBMC. The procedure, abridged: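 Human B cell/PBMC co-culture; compound exposure 24 h; sIgG by ELISA; gain-of-signal fit vs DMSO baseline.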

Test [14] can be described thus: BSK_BT_Bcell_Proliferation: Viability Assessment in the BioMAP Diversity Plus: BT Assay for B cell Proliferation (AID 2284227). The following applies: primary human B cells with PBMC. The procedure, abridged: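 Using a human primary B cell–PBMC co-culture, the assay measures total protein by sulforhodamine B absorbance as a gauge of proliferation after 72 h. Analysis followed the positive fitting direction with DMSO as baseline.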

Read-out in test [15]: Interleukin 6 (IL6), IL6 (gene 3569)
As to the kind of experiment: BSK_BT_xIL6: BioMAP Diversity Plus: BT Assay for Interleukin 6 (IL6) Biomarker Activity (AID 2284228). The following applies: primary human B cells with PBMC. The procedure, abridged: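 Human B cell/PBMC co-culture; secreted IL-6 quantified by Luminex xMAP 24 h after chemical dosing, fitted relative to DMSO. Parallel PBMC viability by Alamar Blue after 1 h pretreatment, 20 ng/mL SEB and TSST-1, 90 h incubation.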

Read-out in test [16]: Interleukin 17A (IL17A), IL17A (gene 3605)
As to the kind of experiment: BSK_BT_xIL17A: BioMAP Diversity Plus: BT Assay for Interleukin 17A (IL17A) Biomarker Activity (AID 2284229). Particulars: primary human B cells with PBMC. The gist of the method: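 Co-culture of human B cells and PBMC, dosed for 24 h in 96-well format. Secreted IL-17A measured with Luminex xMAP; gain-direction fitting against DMSO as baseline.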

Read-out in test [17]: Vascular cell adhesion molecule 1 (VCAM1), VCAM1 (gene 7412)
As to the kind of experiment: BSK_MyoF_VCAM1: BioMAP Diversity Plus: MyoF Assay for Vascular cell adhesion molecule 1 (VCAM1) Biomarker Activity (AID 2284231). Particulars: primary human lung fibroblasts. The procedure, abridged: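 Primary human lung fibroblasts (BioMAP MyoF system) dosed with chemical, VCAM-1 measured by ELISA 24 hours later. Fitted in the positive direction against DMSO; parallel SRB staining assessed cytotoxicity.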

In test [18] the target is human Retinoic Acid Receptor beta (RARb), RARB (gene 5915) (UniProt P10826). As to the kind of experiment: ATG_RARb_TRANS: Attagene TRANS-FACTORIAL HepG2 Assay for human Retinoic Acid Receptor beta (AID 2283004; active means hit-call score of the fitted dose curve at least 0.9, where 1 is the maximum). The gist of the method: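 HepG2 cells were transiently transfected with GAL4-UAS reporter units that report activity of exogenous chimeric NR-Gal4 proteins, then exposed to compound for 24 h. Reporter mRNA was quantified by RT-PCR with capillary electrophoresis fluorescence, as gain of signal over DMSO.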
Chain of human Retinoic Acid Receptor beta (RARb), RARB (gene 5915) (P10826 whole entry, looked up, the tested form may be a part): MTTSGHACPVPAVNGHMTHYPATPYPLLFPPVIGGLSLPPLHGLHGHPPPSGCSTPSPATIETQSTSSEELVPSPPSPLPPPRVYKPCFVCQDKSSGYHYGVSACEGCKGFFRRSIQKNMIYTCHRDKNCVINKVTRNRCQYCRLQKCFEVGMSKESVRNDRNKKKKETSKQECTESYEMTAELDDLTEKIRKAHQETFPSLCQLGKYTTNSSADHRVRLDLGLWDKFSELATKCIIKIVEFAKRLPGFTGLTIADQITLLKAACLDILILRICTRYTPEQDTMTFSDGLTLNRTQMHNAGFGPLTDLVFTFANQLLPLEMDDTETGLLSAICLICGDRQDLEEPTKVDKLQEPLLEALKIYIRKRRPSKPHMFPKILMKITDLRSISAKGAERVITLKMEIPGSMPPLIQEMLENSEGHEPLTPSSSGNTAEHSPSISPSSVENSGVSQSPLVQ

Chain of Tumor necrosis factor (Homo sapiens) (P01375 whole entry, looked up): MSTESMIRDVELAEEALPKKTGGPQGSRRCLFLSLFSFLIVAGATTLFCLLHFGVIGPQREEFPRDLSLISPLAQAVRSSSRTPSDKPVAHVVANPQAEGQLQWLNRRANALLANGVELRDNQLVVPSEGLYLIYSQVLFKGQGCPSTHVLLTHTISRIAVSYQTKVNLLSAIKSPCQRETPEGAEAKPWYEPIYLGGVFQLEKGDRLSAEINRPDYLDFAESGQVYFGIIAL

Take `CCCCCCCCCC/C=C/C1CC(=O)OC1=O` (stereo not given): the outcome is “inactive” in [1]; “inactive” in test [2]; “inactive” in [3]; “inactive” in test [4]; “inactive” in test [5]; “inactive” with CD40, CD40 (gene 958) [6]. The outcome in [7] is “inactive”; in [8], “inactive”; in the test with CD38, CD38 (gene 952) it was “inactive”; with CD40, CD40 (gene 958) [9], “inactive”; in the test with CD69, CD69 (gene 969), “inactive”; in test [10], “inactive”. In addition, the outcome in test [11], in [12], in test [13], in [14], in [15] and in test [16] was inactive. Moreover, the result in [17] was inactive.
In the case of `CCCCCC1CCCC(=O)O1` (stereo not given), in [18], the call was inactive.
`CC(=O)c1nccs1`: in test [18], the molecule was classed as inactive.
Regarding `CO[Si](CCCNCCN)(OC)OC`, the outcome in [18] was inactive.
With `Oc1cccc2ccccc12`, the outcome in test [1] was “inactive”; in [2] it was “inactive”; in test [3], “inactive”; in test [4], “inactive”; in test [5] it was “inactive”; with CD40, CD40 (gene 958) [6] it was “inactive”. In addition, the outcome in [7] is “inactive”; in [8], “inactive”; with CD38, CD38 (gene 952) it was “inactive”; with CD40, CD40 (gene 958) [9] it was “inactive”; in the test with CD69, CD69 (gene 969) it was “inactive”; in [10] it was “inactive”. Moreover, the outcome in test [12], in test [13], in test [16] and in test [17] was inactive. For the same molecule, the AC50 was 3.97 µM (active) in [11], 2.2 µM (active) in test [14] and 0.0576 µM (active) in [15].
As for `CC[N+](CC)(CC(=O)Nc1c(C)cccc1C)Cc1ccccc1`, the AC50 in test [2] was 39.8 µM (active). Further, the outcome in test [3] is “inactive”; in test [4] it was “inactive”; in [5], “inactive”; in the test with CD40, CD40 (gene 958) [6] it was “inactive”; in [7], “inactive”; in test [8], “inactive”. Further, the outcome with CD38, CD38 (gene 952) is “inactive”; with CD40, CD40 (gene 958) [9], “inactive”; with CD69, CD69 (gene 969), “inactive”; in test [10], “inactive”; in test [11] it was “inactive”; in test [12], “inactive”. Also, the result in [13], in [14], in test [15], in test [16] and in test [17] was inactive.
Turning to `CC[N+](CC)(CC(=O)Nc1c(C)cccc1C)Cc1ccccc1` (tested in a mixture with another compound), the outcome was “inactive” in test [1]; “inactive” in test [4]; “inactive” with CD40, CD40 (gene 958) [6]; “inactive” in test [7]; “inactive” in test [8]; “inactive” with CD38, CD38 (gene 952). The outcome in the test with CD40, CD40 (gene 958) [9] is “inactive”; with CD69, CD69 (gene 969), “inactive”; in [10] it was “inactive”; in [11], “inactive”; in test [12] it was “inactive”.
